Compound activity (PubChem BioAssay)
In the library only some 6.9% were active in any assay of this set; here they are far more common.
HP1b binding inh – blocks HP1-beta chromodomain binding to methylated histone tails; P83916; Potency, µM (titrated, usually from 114 µM), for the others: at the highest dose activity change, negative = inhibition, most hits filed as inhibitors; AlphaScreen HP1-beta / biotin-H3K9me3 peptide binding; AID 540317; 390,000 tested, 0.56% active; note: nearly all actives have a fitted effect of over 70% in size
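AlphaScreen: HP1-beta (50 nM) preformed 30 min with biotin-H3(1-18)K9me3 peptide (50 nM) in PBS pH 7.4, 0.01% Tween-20. Compound added for 30 min at RT, then streptavidin donor/nickel chelate acceptor beads (10 ug/mL) for 30 min.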
BAZ2B block – BAZ2B (human) inhibition | AlphaScreen BAZ2B-H3K14Ac peptide displacement | Potency, µM (top dose mostly 114 µM), for inactives: at the top dose activity change, negative = inhibition, hits mostly inhibitors | 360,000 tested, 4.4% active; note: % is set by controls: 0 for no effect and ±100 for the full control effect; nearly all actives have a fitted effect of over 60% in size
Target sequence (Q9UIF8 whole entry, looked up): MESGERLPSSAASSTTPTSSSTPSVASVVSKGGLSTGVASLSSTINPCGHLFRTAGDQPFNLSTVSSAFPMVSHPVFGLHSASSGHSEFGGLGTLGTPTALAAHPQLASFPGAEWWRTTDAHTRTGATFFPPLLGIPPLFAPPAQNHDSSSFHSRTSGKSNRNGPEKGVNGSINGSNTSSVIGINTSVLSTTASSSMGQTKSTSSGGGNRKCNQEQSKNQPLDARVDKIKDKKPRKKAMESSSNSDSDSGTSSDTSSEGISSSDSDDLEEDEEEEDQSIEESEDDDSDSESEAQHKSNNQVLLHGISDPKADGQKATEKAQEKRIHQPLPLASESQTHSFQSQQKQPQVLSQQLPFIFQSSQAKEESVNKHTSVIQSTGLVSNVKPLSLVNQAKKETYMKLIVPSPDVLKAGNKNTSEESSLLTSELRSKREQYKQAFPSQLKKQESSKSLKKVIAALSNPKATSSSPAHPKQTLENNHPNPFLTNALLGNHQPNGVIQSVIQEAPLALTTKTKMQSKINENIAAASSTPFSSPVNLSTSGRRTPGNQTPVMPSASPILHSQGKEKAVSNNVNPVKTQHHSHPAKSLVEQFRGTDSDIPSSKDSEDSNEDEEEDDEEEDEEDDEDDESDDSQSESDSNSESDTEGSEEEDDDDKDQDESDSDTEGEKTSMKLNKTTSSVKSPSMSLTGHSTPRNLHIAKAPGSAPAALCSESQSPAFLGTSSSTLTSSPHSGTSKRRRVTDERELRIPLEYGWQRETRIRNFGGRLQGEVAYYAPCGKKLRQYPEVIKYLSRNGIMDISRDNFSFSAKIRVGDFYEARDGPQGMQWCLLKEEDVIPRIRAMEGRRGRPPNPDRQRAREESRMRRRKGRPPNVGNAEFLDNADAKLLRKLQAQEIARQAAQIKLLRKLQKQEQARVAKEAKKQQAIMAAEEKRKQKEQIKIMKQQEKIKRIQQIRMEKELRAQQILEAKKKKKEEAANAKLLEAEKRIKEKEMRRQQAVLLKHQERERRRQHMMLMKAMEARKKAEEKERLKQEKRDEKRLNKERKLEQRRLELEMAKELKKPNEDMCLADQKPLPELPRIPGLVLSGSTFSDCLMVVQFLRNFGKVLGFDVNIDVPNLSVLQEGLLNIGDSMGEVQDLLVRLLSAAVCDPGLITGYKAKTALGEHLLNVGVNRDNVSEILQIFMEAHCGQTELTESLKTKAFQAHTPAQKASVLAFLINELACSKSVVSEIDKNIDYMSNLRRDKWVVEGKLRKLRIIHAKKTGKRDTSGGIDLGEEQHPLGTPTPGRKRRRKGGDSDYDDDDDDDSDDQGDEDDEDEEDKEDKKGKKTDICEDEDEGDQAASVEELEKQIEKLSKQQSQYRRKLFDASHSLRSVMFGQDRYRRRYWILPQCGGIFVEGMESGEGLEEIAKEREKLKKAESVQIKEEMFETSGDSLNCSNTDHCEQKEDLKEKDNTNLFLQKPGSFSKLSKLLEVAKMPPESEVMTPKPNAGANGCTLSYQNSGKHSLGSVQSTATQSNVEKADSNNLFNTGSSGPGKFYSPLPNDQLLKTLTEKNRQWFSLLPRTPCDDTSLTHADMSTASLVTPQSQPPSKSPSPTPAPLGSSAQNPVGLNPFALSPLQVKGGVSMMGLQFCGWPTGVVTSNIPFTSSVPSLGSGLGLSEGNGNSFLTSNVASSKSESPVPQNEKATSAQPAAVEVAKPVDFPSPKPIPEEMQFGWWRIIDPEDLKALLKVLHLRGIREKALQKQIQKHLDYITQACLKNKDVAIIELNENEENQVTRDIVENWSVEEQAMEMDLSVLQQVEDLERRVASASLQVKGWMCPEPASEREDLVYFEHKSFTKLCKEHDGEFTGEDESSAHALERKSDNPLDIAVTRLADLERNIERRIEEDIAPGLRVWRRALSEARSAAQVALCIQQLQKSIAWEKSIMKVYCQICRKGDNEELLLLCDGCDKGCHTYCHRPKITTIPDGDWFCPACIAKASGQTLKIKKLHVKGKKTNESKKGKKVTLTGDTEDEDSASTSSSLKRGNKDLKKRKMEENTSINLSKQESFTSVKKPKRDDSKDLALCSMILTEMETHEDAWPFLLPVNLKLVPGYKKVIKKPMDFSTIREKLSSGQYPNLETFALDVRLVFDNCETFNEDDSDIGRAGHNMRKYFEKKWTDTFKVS
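AlphaScreen luminescence quantifies BAZ2B engagement of H3K14Ac peptide; the protein and biotinylated peptide are both at 50 nM final, buffer PBS pH 7.4 with 0.01% Tween-20, all steps at room temperature.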
L3MBTL1 inh – L3MBTL1 (human) inhibition; AlphaScreen L3MBTL1–H3K9me1 peptide binding; Potency, µM (titrated, usually from 57.1 µM), inactives show at the highest dose activity, negative = inhibition, usual class: inhibitors; 230,000 tested, 0.66% active; note: % is set by controls: 0 for no effect and ±100 for the full control effect; nearly all actives have a fitted effect of over 60% in size
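Displacement of a biotinylated histone H3(1-15) peptide monomethylated at Lys9 (75 nM) from L3MBTL1 (50 nM) was measured by AlphaScreen after a 30 min room-temperature compound incubation; cefsulodin titration served as intraplate control.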
PLK1 PBD inh – inhibitors of human PLK1 polo-box domain binding; Plk1 PBD binding of FITC phosphopeptide, fluorescence polarization; Potency, µM, for inactives: max response, negative = inhibition, most hits filed as inhibitors; 360,000 tested, 2.8% active; note: series mostly up to about 57 µM; % is set by controls: 0 for no effect and ±100 for the full control effect; nearly all actives have a fitted effect of over 65% in size
VDR inh – inhibitors of human vitamin D receptor | P11473 | VDR-SRC2-3 peptide fluorescence polarization, 2 h | Potency, µM, for inactives: max response, negative = inhibition, usual class: inhibitors | 400,000 tested, 0.93% active | AID 504847; note: % is set by controls: 0 for no effect and ±100 for the full control effect
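Measured by FP: displacement of SRC2-3 coactivator peptide from VDR by library compounds, following a two-hour ambient incubation.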
JMJD2A Tudor – JMJD2A Tudor domain (human) inhibition; O75164; AlphaScreen JMJD2A-Tudor / H3K4me3 peptide binding; Potency, µM (titrated, usually from 114 µM), for inactives: at the top dose activity change, negative = inhibition, actives largely listed as inhibitors; 390,000 tested, 4.4% active; note: % is set by controls: 0 for no effect and ±100 for the full control effect; nearly all actives have a fitted effect of over 50% in size
Numbers without * were called inactive; ? = inconclusive; nt = no result shown; [ ] = dose if it differs, or a comment. Calls come from the whole dose curve; as a rule, active = well fitted curve in the direction sought with a large enough effect; inconclusive = small, poorly fitted or top-dose-only effect, or another doubt; inactive = no such curve, though single readings can be large; an effect the other way counts as inactive or inconclusive. Potency is the fitted concentration of half-maximal effect.

SMILES	HP1b binding inh	BAZ2B block	L3MBTL1 inh	PLK1 PBD inh	VDR inh	JMJD2A Tudor
CCc1nnc(NCC(=O)N2CCc3ccccc32)s1	-8%	?	-4%	24µM*	-13%	14%[11.4 µM]
NS(=O)(=O)c1cccc(NC(=O)c2cccc3c(Br)cccc23)c1	28%	1%	0%	0%	-13%	0%
COc1ccc2ccccc2c1C1CC(=O)N2CN(Cc3ccco3)CSC2=C1C#N (stereo unspecified)	?	-27%	-5%	19µM*	?	?
CCCOc1ccc(/C=c2\sc3nc(-c4ccco4)nn3c2=O)cc1OCC	-14%	-15%	-23%	0%	-13%	?
COc1ccc(OC)c(-c2csc(N(CC3CCCO3)C(=O)C3CCCCC3)n2)c1 (stereo unspecified)	?	1%	-7%	17µM*	?	?
CCN1CCN(c2cc3c(cc2F)c(=O)c(S(=O)(=O)c2ccc(OC)cc2)cn3CC)CC1	16%	-2%	nt	nt	12%	-24%
CN(CCC#N)C(=O)COC(=O)c1cccnc1Nc1ccccc1F	11%	-6%	7%	27µM*	-11%	-8%
Cc1cccc(N2CCN(S(=O)(=O)c3ccc4c(c3)C(C)(C)C(=O)N4C)CC2)c1C	-18%	50µM*	?	-17%	7%	?
C=CCN1C(=O)/C(=C\c2cccs2)C(C(=O)OC)=C1C	?	40µM*	nt	-5%	-7%	?
COc1ccc(N2CCN(CCCNC(=O)c3cc4sccc4n3C)CC2)cc1	-52%	40µM*	?	-1%	-1%	32µM*
Cc1ccc(S(=O)(=O)N(CC(=O)Nc2ccc3c(c2)OCO3)c2cc(Cl)cc(Cl)c2)cc1	54%	11%	nt	nt	-1%	?
c1ccc(CCNCCOc2ccccc2)cc1	-21%	?	-4%	-2%	-1%	2.8µM*
O=C(/C=C\c1ccccc1[N+](=O)[O-])Nc1ccccc1	22%	-20%	16%	-5%	-12%	-8%
COc1ccc(C(=O)NNC(=O)C2CCCO2)cc1 (stereo unspecified)	-12%	0%	nt	27µM*	?	-7%[11.4 µM]
CCOC(=O)Cc1csc(NC(=O)Cn2c(=O)oc3ccccc32)n1	9%	4%	nt	-16%	7%	-20%
COc1cc(/C=C2\SC(=S)N(CC(=O)O)C2=O)ccc1OC(=O)c1ccco1	-7%	-28%	nt	-9%	-28%	-17%
COc1ccc(NC(=O)Nc2cccc(OCc3cc(=O)n4cccc(C)c4n3)c2)c(OC)c1	26%[57 µM]	-1%	nt	nt	10%	-14%
Cc1cccc(OCC(=O)Nc2nonc2-c2ccc(Br)cc2)c1C	34%	1%	nt	nt	11%	-21%
CCOC(=O)C1CCCN(C(=O)c2ccc3c(c2)C(C)(C)CCC3(C)C)CC1 (stereo unspecified)	nt	nt	nt	2%	nt	nt
Cc1ccc(NC(=O)C2CCN(S(=O)(=O)c3ccccc3)CC2)cc1	14%	-16%	9%	-13%	-2%	-2%
O=C(NCCCN1CCOCC1)C1Cc2c(ccc3ccccc23)O1 (stereo unspecified)	23%	0%	33%	-14%	-22%	-13%
CC(=O)Nc1ccc(SC(C)C(=O)NC(N)=O)cc1 (stereo unspecified)	26%	-1%	nt	24µM*	-20%	-8%
N#Cc1nc(NCC(F)F)c2ncn(-c3cccc(Cl)c3)c2n1	nt	nt	nt	nt	nt	-3%
Cc1c(-n2c(-c3ccccc3Cl)n[nH]c2=S)c(=O)n(-c2ccccc2)n1C	50%	?	-14%	-4%	4%	?
NC(=O)c1c(NC(=O)C2COc3ccccc3O2)sc2c1CCN(Cc1ccccc1)C2 (stereo unspecified)	45%	-12%	nt	31%	3%	-6%
SMILES	HP1b binding inh	BAZ2B block	L3MBTL1 inh	PLK1 PBD inh	VDR inh	JMJD2A Tudor
O=[N+]([O-])c1ccc(Nc2nc(NCCO)nc(N3CCCC3)n2)cc1	20%	3%	nt	-16%	-6%	-6%
COC(=O)c1ccc(OCC(O)CNCC(c2ccc(OC)cc2)N(C)C)c(OC)c1 (stereo unspecified)	-25%	50µM*	nt	-6%	-6%	1.8µM*
CCC(=O)Nc1cccc(Oc2nc(C)cc(C)c2C#N)c1	39%	-5%	nt	4%	13%	1%
COc1ccc(CN2CCC(CO)(CCOc3ccccc3)CC2)c(OC)c1C	15%	-7%	6%	-4%	1%	-22%
COCCCNc1c2c3c(cccc3[nH]c1=O)C(=O)c1ccccc1-2	76%	6%	nt	0.38µM*	-9%	17%
CC(C)N1CCc2c(sc(NC(=O)c3cc4cc([N+](=O)[O-])ccc4s3)c2C(N)=O)C1	?	40µM*	-21%	-3%	73%	?
O=C(CCC(=O)Nc1ccccc1)N/N=C/c1ccncc1	7%	1%	23%	-30%	-3%	-17%[11.4 µM]
CC(C)c1ccc(/C=N/Nc2ccc(C(=O)O)cc2)cc1	25%	?	-11%	?	-1%	-25%
COc1ccc(N2CCN(CCCNC(=O)Cn3c(-c4cccs4)cc4ccccc43)CC2)cc1	-31%	?	nt	nt	9%	18µM*
Cc1cccc(C)c1NC(=O)N1CCC(n2cnc3ccccc32)CC1	65%	-6%	nt	-8%	-1%	-10%
Cn1cc(Cl)c(-c2n[nH]c(=S)n2-c2ccc(F)cc2)n1	47%	-3%	8%	1%	-10%	?
COc1cc(/C=C2/C(=N)N3C(=NC2=O)SN=C3S(C)(=O)=O)ccc1OS(=O)(=O)c1ccccc1	nt	50µM*	nt	nt	nt	nt
CC1(C)Cc2ccccc2C(COc2ccccc2)=N1	9%	-37%	-9%	27µM*	-19%	?
O=C(Cc1csc(N2CCOCC2)n1)N/N=C/c1ccc(O)c(O)c1O	16µM*	nt	-16%	11µM*	10%	10µM*
CCOC(=O)C1CCCN(Cc2nc(N)nc(Nc3ccc(Cl)cc3)n2)C1 (stereo unspecified)	32%	50µM*	nt	-23%	-9%	18%[11.4 µM]
COC(=O)C(=Cc1cc(Br)c(OC)c(Br)c1)C(=O)OC	nt	nt	nt	nt	8.9µM*	nt
Cc1c(Cl)cccc1NS(=O)(=O)c1cc2c(cc1F)NC(=O)CC2	nt	nt	nt	nt	nt	-20%
CC(=O)Nc1ccc(S(=O)(=O)NCC(=O)OCC(=O)N2CC(C)OC(C)C2)cc1 (stereo unspecified)	27%	nt	2%	2%	9%	13%
